# Source: PubChem BioAssay
# H9c2 protect: cardioprotection against H2O2-induced cell death, primary screen, uHTS, H9c2 cells, ATPLite luminescence; H9c2 cardiomyocytes, H2O2 injury protection, 2 h; protection from H2O2 cell death, % at 20 µM; hit rate 0.63% among 360,000; AID 588492, 2011;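 active means compounds giving at least 50% protection of heart cells from peroxide-induced death in the single-dose screen, raw or plate-pattern-corrected value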;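 further: 0% = DMSO wells with peroxide and 100% = DMSO wells without peroxide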
# Myeloid diff 2: induction of myeloid progenitor differentiation, primary screen, cell-based, flow cytometry, MLPCN library | calls only at 10 µM | ER-HoxA9 myeloid progenitors, lysozyme-GFP differentiation | hit rate 1% among 360,000;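 active means normalized GFP-positive differentiation at or above the plate's own cutoff, the solvent-only control mean plus 3 SD; inconclusive means no clear call, values can overlap the other calls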;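 further: cells exposed to compound for four days before flow analysis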
# Rtt109 HAT inh: inhibitors of C. albicans Rtt109/Vps75 HAT, primary screen, biochemical, ThioGlo CoA-SH fluorescence, plate reader. Histone acetyltransferase RTT109 (Candida albicans (strain SC5314 / ATCC MYA-2876)), …. purified Rtt109/Vps75, 4 h. inhibition, % at 34.9 µM. hit rate 0.16% among 330,000. AID 540336, 2011;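 active means inhibition of at least 50% in every replicate; inconclusive means best replicate reaches 50% inhibition but some replicates fall short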
# Target sequence (Q5AAJ8 whole entry, looked up): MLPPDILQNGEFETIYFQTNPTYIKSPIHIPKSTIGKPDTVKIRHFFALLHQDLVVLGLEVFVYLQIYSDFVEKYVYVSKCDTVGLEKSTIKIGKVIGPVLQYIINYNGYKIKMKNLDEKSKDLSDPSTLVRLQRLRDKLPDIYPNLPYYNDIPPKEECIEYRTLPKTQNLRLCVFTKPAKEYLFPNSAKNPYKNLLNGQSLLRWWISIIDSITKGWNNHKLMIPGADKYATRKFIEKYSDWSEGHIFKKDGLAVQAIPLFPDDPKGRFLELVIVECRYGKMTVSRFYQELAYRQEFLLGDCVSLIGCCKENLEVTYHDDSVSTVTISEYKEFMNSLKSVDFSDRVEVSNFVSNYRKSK
# ABHD5 PLIN5 PPI: ABHD5-PLIN5 interaction inhibitors, primary screen, cell lysate, split luciferase complementation, luminescence | Split G. princeps luciferase complementation, 4 h | inhibition, % at 4 µM | Perilipin-5 (Homo sapiens) + 1-acylglycerol-3-phosphate O-acyltransferase ABHD5 (Homo … | hit rate 0.78% among 360,000;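 active means inhibition above the mean inhibition across every tested compound plus 3 SD, cut at about 22% in these data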;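 further: 0% = DMSO only wells and the 100% control is not disclosed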
# DAGLB inhibitor: DAGLB lipase inhibitors, primary screen, biochemical, fluorescence, HTS; Diacylglycerol lipase-beta (Homo sapiens), Q8NCG7; HEK293T DAGLB membrane lysate, EnzChek fluorogenic substrate; hit rate 0.059% among 340,000; inhibition, % at 5.17 µM; in the data active means inhibition above about 34%;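 further: 0% = enzyme with vehicle and 100% = wells lacking enzyme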
# sPLA2-III inh: human group III sPLA2 inhibitors, primary screen, biochemical, QFRET, BODIPY PC-A2 liposome substrate. AID 743126, 2013. QFRET BODIPY PC-A2 liposome hydrolysis, fluorescence. inhibition, % at 12.2 µM. Group 3 secretory phospholipase A2 (Homo sapiens), Q9NZ20. hit rate 0.56% among 370,000;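 active means inhibition above mean plus 3 SD of compounds lying within the high and low control bounds, cut at about 19% in these data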;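 further: 0% = median of test compound wells and 100% = no enzyme DMSO wells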
# Myeloid diff: inducers of myeloid progenitor differentiation, confirmation, cell-based, GFP/Mac1 flow cytometry, cherry pick 01. shares compounds with Myeloid diff 2. ER-HoxA9 myeloid progenitors, GFP/Mac1 double-positive flow. calls only. hit rate 2% among 2,300. AID 651706, 2012;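 active means share of green or green-and-red cells above 9 and 9% in run 1 or 4 and 3% in run 2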
# GFP autofluor: counter-screen for myeloid differentiation promoters: compound fluorescence; shares compounds with Myeloid diff 2; ER-HoxA9 myeloid progenitors, no estrogen, GFP autofluorescence flow cytometry; vehicle wells 0%, positive control 100%; fluorescence response, % (test concentration not listed); hit rate 7.4% among 2,300;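 active means over 5% cells positive for green fluorescent reporter, or over 2% positive for both it and APC stain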;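 further: range taken on the double positive population between DMSO and positive control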
# Numbers without * were called inactive; i = inactive; ? = inconclusive; . = no result given; + = active, no number. In the library only some 2.9% were active in any assay of this set; here they are far more common.
SMILES,H9c2 protect,Myeloid diff 2,Rtt109 HAT inh,ABHD5 PLIN5 PPI,DAGLB inhibitor,sPLA2-III inh,Myeloid diff,GFP autofluor
O=C1c2cccnc2C(Nc2ccccc2)N1Cc1ccco1 (stereo unspecified),5,i,-4,18,6,0,i,0
CC(=O)Oc1c(-c2ccc(Br)o2)oc2ccccc2c1=O,58*,i,0,-4,1,-11,i,1
Cc1ccc(N2C(=O)CN(Cc3sccc3C)C2=S)cc1C,-11,i,-7,-1,-13,-204,.,.
CCOc1ccc(C(=O)COC(=O)Cc2n[nH]c(=O)c3ccccc23)cc1,44,.,0,-6,-1,5,.,.
CC(C)C(=O)Nc1cccc(S(=O)(=O)c2cccc(NC(=O)C(C)C)c2)c1,-25,i,9,9,2,-11,i,0
Oc1ccc(N2CCN(c3nnnn3-c3ccccc3)CC2)cc1,6,+,5,-5,-2,-1,i,0
Cc1cc(C(=O)NCc2csc(-c3ccccc3)n2)no1,2,i,-7,-3,-1,-2,.,.
CC(=O)Nc1ccc(OCC(O)Cn2c3ccccc3c3ccccc32)cc1 (stereo unspecified),0,i,1,7,5,-35,i,8.5*
CCOC(=O)CC(=O)CSc1nc(C)cc(-c2cccnc2)c1C#N,-6,i,-11,-11,4,6,i,0
Cc1cccc(C(=O)Nc2ccc(C(=O)N/N=C/c3cccnc3)cc2)c1,-3,i,-13,-2,0,5,.,.
CC1(C)Cc2nc3sc4c(OCc5ccccc5)ncnc4c3cc2CO1,-1,i,4,-6,1,3,.,.
COc1ccc(/C=C2\SC(=S)N(CCC(=O)NC3CCCC3)C2=O)cc1OC,-2,i,2,1,1,-1,i,0
COc1ccc(-c2ccc3oc(-c4ccc(OC)cc4)c(C#CCO)c3c2)cc1,-19,+,-22,-6,-1,-4,i,0
Cc1[nH]n(-c2ccccc2)c(=O)c1C(=O)c1cccc(F)c1,3,i,6,1,1,1,i,0
Cc1ccc(Cc2c(-c3ccc(C)cc3)nc3ccc(Br)cn23)cc1,-14,i,.,-10,-8,-18,.,.
O=C1C=C(c2ccc(-c3ccccc3)cc2)C[C@@H](c2ccc(Cl)cc2)C1,-11,i,6,6,-2,5,i,0
CC(=O)NC(c1cc(Cl)c2cccnc2c1O)C(C)C (stereo unspecified),30,?,9,-4,2,-4,.,.
O=C(O)CN1C(=O)/C(=C/c2ccc(SCc3ccccc3)o2)SC1=S,1,i,40,-9,3,-31,i,0
COc1ccccc1N1CCN(C(=O)CSc2nnc(NC(=O)C(C)C)s2)CC1,3,i,16,9,-2,-3,.,.
COc1ccc(C2C(=O)N(C3CCCCC3)CC(=O)N2Cc2ccc3c(c2)OCO3)cc1 (stereo unspecified),7,i,25,4,-1,8,i,4
Cc1cccc(Cl)c1OCCCCn1ccnc1,-5,+,35,5,1,-8,i,0
COc1ccc(NC(=O)c2ccc3nccnc3c2)cc1,-14,i,6,4,1,0,i,0
O=C1CCCc2c1nc(-c1ccco1)n2O,9,i,6,-1,0,-1,.,.
COC(=O)C1=CN(Cc2ccc(OC)c(OC)c2)C=C(C(=O)OC)C1c1cccc(F)c1,8,+,-71,2,1,11,i,2
N#Cc1c(N)nc(SCc2ccccn2)c(C#N)c1-c1cccs1,-7,i,9,9,-5,-16,i,0
SMILES,H9c2 protect,Myeloid diff 2,Rtt109 HAT inh,ABHD5 PLIN5 PPI,DAGLB inhibitor,sPLA2-III inh,Myeloid diff,GFP autofluor
COc1ccc(CN(C)C(=O)COC(=O)c2c(C)nn(-c3ccc(F)cc3)c2Cl)cc1,-3,i,3,2,-4,-4,.,.
Cc1ccc(/C=C2\SC(N3CCCCC3)=NC2=O)cc1,0,i,1,-5,0,8,.,.
CC(=O)c1ccc(NC(=O)C2CCCO2)cc1 (stereo unspecified),3,i,-7,1,1,4,.,.
CN(C)C(=O)NCc1ccc(S(N)(=O)=O)cc1,3,i,2,1,3,3,.,.
CC1Cc2ccccc2N1C(=O)c1ccnc(C(C)(C)C)c1 (stereo unspecified),-5,+,13,0,-4,-1,i,0
CC(=O)c1cccc(-c2cnc3c(NC=O)cc(-c4ccc(C(=O)N5CCOCC5)cc4)cn23)c1,36,i,.,5,.,11,.,.
Oc1ccc(-c2csc(Nc3ccccn3)n2)cc1O,49,i,-4,10,6,13,.,.
OCCN=Cc1c(O)[nH]c2ccccc12,14,i,-2,-2,-2,6,.,.
CC(=O)Nc1ccc(S(=O)(=O)Nc2nc3ccccc3nc2Sc2nncn2C)cc1,17,i,.,2,-1,-35,.,.
Cc1ccc(NC(=O)c2ccco2)c(NC(=O)c2ccc(Cl)cc2)c1,-1,i,-8,-12,-3,-4,.,.
N#CCCN(C(=O)COc1ccc(C#N)cc1)c1ccc(F)cc1,4,i,3,-10,-1,5,i,0
CCc1ccc(OCC(O)CN2CCN(c3ccc(OC)cc3)CC2)cc1 (stereo unspecified),0,i,0,-1,1,7,.,.
O=C1OC(Nc2ccc(F)c([N+](=O)[O-])c2)c2ccccc21 (stereo unspecified),7,i,0,-3,1,1,.,.
Cc1ccc(/C=C/c2nnc(-c3cccs3)o2)cc1,-10,i,.,17,-16,-2,i,0
CCCn1cnc2c(N)c(C)c(C)cc21,-2,i,13,-4,2,4,.,.
